In PubChem BioAssay:
Results filed as inconclusive are left out. Activity calls are given as the source filed them. Unless noted, the rule behind the calls is not given here.

How the values were obtained:
[1] = rapamycin-like changes in RPL19A-GFP expression – cell-based, S. cerevisiae, multiplex flow cytometry, primary screen (AID 1862; in the data active = percent of DMSO control GFP below about 86%;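 note: lower values mimic rapamycin by blocking the RPL19A rise seen in DMSO cells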); details: S. cerevisiae RPL19A-GFP strain, flow cytometry fluorescence, 3 h; at 10 µM; stronger effect = lower value
[2] = TOR pathway GLN3 branch reporter MEP2-GFP changes – S. cerevisiae, multiplex flow cytometry, primary screen (AID 1867;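 active = GFP response, as percent of the DMSO control, above the screen-wide mean plus 3 SD, about 139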;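 note: median GFP channel fluorescence of barcode-gated MEP2-GFP cells measured by flow cytometry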); details: S. cerevisiae MEP2-GFP strain, 3 h, at 10 µM, stronger effect = higher value
[3] = TOR pathway RTG branch CIT2 reporter changes – S. cerevisiae, GFP fusion, multiplex flow cytometry, primary screen (AID 1870;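 active = percent response above a set limit, the screen-wide mean plus 3 SD, cut at about 130% in these data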;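 note: barcoded CIT2-GFP strain pooled with four other GFP strains with rapamycin as positive control; median GFP fluorescence per well over plate mean of DMSO wells so 100% = DMSO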); details: S. cerevisiae CIT2-GFP expression, 3 h, at 10 µM, stronger effect = higher value
[4] = TOR pathway LAP4-GFP level changes – S. cerevisiae, multiplex flow cytometry, primary screen (AID 1873;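 active = GFP signal, as percent of the solvent control, above the screen mean plus 3 SD, about 149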); details: S. cerevisiae LAP4-GFP expression, 3 h, at 10 µM, stronger effect = higher value
[5] = yeast AGP1-GFP level changes, GLN3 branch – cell-based, multiplex flow cytometry, S. cerevisiae, primary screen (AID 1887;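 active = GFP signal above the screen-wide mean plus 3 SD, that is over about 124.5% of the solvent control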;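 note: AGP1-GFP fusion strain of S. cerevisiae within a five-strain barcoded multiplex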); details: 3 h, at 10 µM, stronger effect = higher value
[6] = reduced mouse 2C T cell binding to pMHC/ICAM-1 vesicles – MLPCN validation set, flow cytometry, LFA-1/ICAM-1 modulator project, pilot screen (AID 2523;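 active = response below a set limit, under 55% cells CD8-positive and vesicle-bound, and CD8 cells' 90th-percentile brightness under 279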;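 for vesicle binding response: mean PE anti-B7-1 fluorescence of CD8+ cells relative to row control; 100% = QL9-loaded vesicles with DMSO vehicle in the same plate row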); details: 2C mouse CD8+ T cells, at 7 µM, stronger effect = lower value; double positive events: measured here: CD8+/vesicle+ event percentage
[7] = biological target: Integrin beta-1 (Homo sapiens) + Integrin alpha-4 (Homo sapiens) (UniProt P13612+P05556); experiment: alpha4beta1 integrin LIBS antibody binding reduction – U937 cells, HUTS-21 mAb, flow cytometry, validation set, VLA-4 allosteric modulator project, pilot screen (AID 2674;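 active = inhibition above 50%, about 3 SD of the validation set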;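 note: antibody binding induced by the VLA-4 ligand LDV present at three times its Kd; 0% = LDV ligand with antibody and no compound and 100% = antibody without LDV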); details: HUTS-21 LIBS mAb binding, at 6.7 µM, stronger effect = higher value
[8] = calorie-restriction mimetic ROS inhibitors, yeast – validation compound set, pilot screen (AID 2706;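 active = superoxide response below 65% of plate, a cut near 3 SD across the whole screen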;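 note: yeast exposed to compound for one week at 30 degrees C before staining; 100% = mean of all compound wells on the same plate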); details: S. cerevisiae aging, superoxide DHE fluorescence; at 10 µM; stronger effect = lower value
[9] = biological target: Beta-adrenergic receptor kinase 1 (Homo sapiens) (UniProt P25098); experiment: GRK2 binders displacing RNA aptamer, biochemical, validation, human GRK2, bead flow cytometry (AID 488806;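 active = aptamer binding inhibition above 30%, about 3 SD of noise from non-fluorescent compounds; inactive = inhibition at or below 30%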); details: bead-bound GRK2, FAM-aptamer displacement, at 10 µM, stronger effect = higher value
[10] = biological target: Beta-2 adrenergic receptor (Homo sapiens) (UniProt P07550); experiment: agonist-induced loss of surface beta2AR – cell-based, FAP fluorogen, flow cytometry, validation set, pilot screen (AID 504459;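 active = percent response above 42, roughly 3 SD of non-fluorescent test compounds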;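 note: agonist-driven loss of surface beta2AR via internalization measured by FAP dye flow cytometry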); details: Am2.2-beta2AR cells, at 10 µM, stronger effect = higher value
[11] = biological target: AP-2 complex subunit beta (Homo sapiens) (UniProt P63010); experiment: beta-arrestin/AP2 interaction blockers – biochemical, validation set, GST-AP2 beads, flow cytometry, pilot screen (AID 504541;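 active = inhibition above 54%, about 3 SD of non-fluorescent compounds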;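 note: AP2 carries R879A mutation and is captured from E. coli lysate; bead-bound FITC arrestin peptide fluorescence measuring arrestin peptide binding to AP2; 0% = DMSO wells and 100% = excess unlabeled arrestin peptide control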); details: FITC arrestin peptide, at 10 µM, stronger effect = higher value
[12] = cytosolic pH regulators acting via V-ATPase – S. cerevisiae, pHLuorin, HTS validation (AID 504600; in the data active = response above about 15%;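 note: plate controls were DMSO for no effect and reference compound for full effect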); details: V-ATPase proton transport, at 10 µM, stronger effect = higher value
[13] = system: anti-desmoglein-3 scFv antibody binding to human DSG3; experiment: blockers of pathogenic pemphigus antibody–desmoglein-3 binding – biochemical, validation compound set, bead-based, flow cytometry, pilot screen (AID 588368;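 active = binding below the plate cutoff, the plate median minus 3 SD, with a reading above zero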;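 note: signal is the median channel fluorescence of bead-bound GFP antibody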); details: Protein G beads, DSG3-Fc, scFv-GFP binding, at 10 µM, stronger effect = lower value
[14] = system: Botulinum neurotoxin type F light chain protease (Clostridium botulinum); experiment: Clostridium botulinum type F light chain protease inhibitors, microsphere substrate cleavage, validation (AID 588459); details: multiplex microsphere protease substrate cleavage assay, flow cytometry; at 10 µM; stronger effect = higher value
[15] = biological target: Botulinum neurotoxin type A (Clostridium botulinum) (UniProt P0DPI0); experiment: BoNT/A light chain protease inhibitors, biochemical, multiplex microsphere flow cytometry, validation set (AID 588460); details: at 10 µM, stronger effect = higher value
[16] = biological target: Lethal factor (Bacillus anthracis) (UniProt P15917); experiment: Bacillus anthracis lethal factor inhibition, microsphere flow cytometry protease assay, validation at 10 µM (AID 588461); details: multiplex microsphere protease cleavage assay, stronger effect = higher value
[17] = Nile Red efflux blockade in pump-expressing yeast – validation compound set, multiplex, phenotypic, pilot screen (AID 588506;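 active = efflux inhibition above 0.42, the validation set average plus 4 SD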;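 note: Nile Red retained in cells so higher fluorescence means more efflux inhibition; 0 = negative control wells and 1 = enniatin B 25 µM full block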); details: S. cerevisiae pump-expressing triplex, Nile Red efflux flow cytometry; at 10 µM; stronger effect = higher value
[18] = biological target: ATP-binding cassette sub-family B member 6 (Homo sapiens) (UniProt Q9NP58); experiment: blockers of ABCB6-driven porphyrin uptake – K562-ABCB6 cells, flow cytometry, validation set, pilot screen (AID 588550;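 active = inhibition above the screen-wide mean plus 3 SD, about 51%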;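 note: 0% = DMSO wells and 100% = benzethonium chloride 70 µM positive control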); details: K562-ABCB6 porphyrin accumulation, 1 h, at 10 µM, stronger effect = higher value
[19] = AML differentiation inducers, ER-HoxA9 marrow cells – cell-based, GFP/MAC1 double positive, flow cytometry, validation set, primary screen (AID 588685;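 active = differentiation response of at least 50%, scaled between solvent and reference control, from cells with both markers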;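 note: compound exposure lasts four days before antibody staining and flow analysis; 0% = DMSO wells and 100% = 5 µM fulvestrant positive control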); details: stronger effect = higher value

Sequence of Botulinum neurotoxin type A (Clostridium botulinum) (P0DPI0 whole entry, looked up): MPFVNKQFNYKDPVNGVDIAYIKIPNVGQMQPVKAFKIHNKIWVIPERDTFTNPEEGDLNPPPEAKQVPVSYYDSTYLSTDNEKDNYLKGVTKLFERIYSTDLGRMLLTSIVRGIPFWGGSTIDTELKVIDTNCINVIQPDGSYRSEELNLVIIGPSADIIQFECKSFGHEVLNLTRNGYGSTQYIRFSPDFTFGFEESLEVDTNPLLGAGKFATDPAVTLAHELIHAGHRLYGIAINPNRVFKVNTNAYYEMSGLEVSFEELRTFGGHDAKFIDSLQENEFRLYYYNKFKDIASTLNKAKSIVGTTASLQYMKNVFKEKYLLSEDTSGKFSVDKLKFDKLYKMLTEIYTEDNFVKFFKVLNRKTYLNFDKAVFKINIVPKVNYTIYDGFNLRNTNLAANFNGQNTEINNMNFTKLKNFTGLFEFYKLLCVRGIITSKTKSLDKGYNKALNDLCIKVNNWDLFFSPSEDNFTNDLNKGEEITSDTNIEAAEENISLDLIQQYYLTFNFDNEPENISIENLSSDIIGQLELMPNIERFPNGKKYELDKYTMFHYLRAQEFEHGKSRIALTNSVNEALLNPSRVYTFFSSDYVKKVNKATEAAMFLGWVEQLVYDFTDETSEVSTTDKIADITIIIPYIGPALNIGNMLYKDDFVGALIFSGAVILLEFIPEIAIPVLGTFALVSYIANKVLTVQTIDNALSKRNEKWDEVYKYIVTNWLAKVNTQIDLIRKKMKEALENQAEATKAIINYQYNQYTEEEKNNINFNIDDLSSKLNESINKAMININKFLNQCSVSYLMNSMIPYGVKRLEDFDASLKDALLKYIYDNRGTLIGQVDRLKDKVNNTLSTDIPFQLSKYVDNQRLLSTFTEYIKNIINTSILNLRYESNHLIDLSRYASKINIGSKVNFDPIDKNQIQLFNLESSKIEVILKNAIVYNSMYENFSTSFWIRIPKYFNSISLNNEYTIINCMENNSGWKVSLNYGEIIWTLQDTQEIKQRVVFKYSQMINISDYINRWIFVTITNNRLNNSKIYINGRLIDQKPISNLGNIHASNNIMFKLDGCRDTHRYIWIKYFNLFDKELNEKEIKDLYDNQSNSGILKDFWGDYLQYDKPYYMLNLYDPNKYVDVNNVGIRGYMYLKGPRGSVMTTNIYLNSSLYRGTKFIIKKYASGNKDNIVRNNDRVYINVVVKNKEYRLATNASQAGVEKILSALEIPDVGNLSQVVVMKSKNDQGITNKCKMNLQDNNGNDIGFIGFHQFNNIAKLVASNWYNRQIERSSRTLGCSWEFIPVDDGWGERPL
Sequence of Integrin beta-1 (Homo sapiens) + Integrin alpha-4 (Homo sapiens) (P05556 whole entry, looked up): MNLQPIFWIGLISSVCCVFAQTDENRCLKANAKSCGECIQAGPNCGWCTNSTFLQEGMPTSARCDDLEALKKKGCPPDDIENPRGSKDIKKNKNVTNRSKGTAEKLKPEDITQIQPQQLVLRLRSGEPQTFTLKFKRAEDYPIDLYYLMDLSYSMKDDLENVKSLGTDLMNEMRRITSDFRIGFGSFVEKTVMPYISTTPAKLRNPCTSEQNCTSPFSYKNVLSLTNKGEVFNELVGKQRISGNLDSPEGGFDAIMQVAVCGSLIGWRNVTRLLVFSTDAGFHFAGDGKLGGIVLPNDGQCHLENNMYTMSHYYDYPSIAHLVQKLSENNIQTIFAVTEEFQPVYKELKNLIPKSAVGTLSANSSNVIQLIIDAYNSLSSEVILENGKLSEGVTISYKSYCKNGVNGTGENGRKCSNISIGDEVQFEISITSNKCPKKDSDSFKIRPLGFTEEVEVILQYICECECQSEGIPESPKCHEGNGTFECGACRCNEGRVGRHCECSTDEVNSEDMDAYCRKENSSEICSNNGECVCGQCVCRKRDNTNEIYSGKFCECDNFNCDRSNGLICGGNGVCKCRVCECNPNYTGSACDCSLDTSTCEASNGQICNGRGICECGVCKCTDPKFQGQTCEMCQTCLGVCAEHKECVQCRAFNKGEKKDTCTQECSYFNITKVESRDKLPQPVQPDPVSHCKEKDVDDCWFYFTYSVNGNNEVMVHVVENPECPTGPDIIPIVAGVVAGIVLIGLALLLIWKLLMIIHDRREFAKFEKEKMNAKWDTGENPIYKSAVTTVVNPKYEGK
Sequence of Integrin beta-1 (Homo sapiens) + Integrin alpha-4 (Homo sapiens) (P13612 whole entry, looked up): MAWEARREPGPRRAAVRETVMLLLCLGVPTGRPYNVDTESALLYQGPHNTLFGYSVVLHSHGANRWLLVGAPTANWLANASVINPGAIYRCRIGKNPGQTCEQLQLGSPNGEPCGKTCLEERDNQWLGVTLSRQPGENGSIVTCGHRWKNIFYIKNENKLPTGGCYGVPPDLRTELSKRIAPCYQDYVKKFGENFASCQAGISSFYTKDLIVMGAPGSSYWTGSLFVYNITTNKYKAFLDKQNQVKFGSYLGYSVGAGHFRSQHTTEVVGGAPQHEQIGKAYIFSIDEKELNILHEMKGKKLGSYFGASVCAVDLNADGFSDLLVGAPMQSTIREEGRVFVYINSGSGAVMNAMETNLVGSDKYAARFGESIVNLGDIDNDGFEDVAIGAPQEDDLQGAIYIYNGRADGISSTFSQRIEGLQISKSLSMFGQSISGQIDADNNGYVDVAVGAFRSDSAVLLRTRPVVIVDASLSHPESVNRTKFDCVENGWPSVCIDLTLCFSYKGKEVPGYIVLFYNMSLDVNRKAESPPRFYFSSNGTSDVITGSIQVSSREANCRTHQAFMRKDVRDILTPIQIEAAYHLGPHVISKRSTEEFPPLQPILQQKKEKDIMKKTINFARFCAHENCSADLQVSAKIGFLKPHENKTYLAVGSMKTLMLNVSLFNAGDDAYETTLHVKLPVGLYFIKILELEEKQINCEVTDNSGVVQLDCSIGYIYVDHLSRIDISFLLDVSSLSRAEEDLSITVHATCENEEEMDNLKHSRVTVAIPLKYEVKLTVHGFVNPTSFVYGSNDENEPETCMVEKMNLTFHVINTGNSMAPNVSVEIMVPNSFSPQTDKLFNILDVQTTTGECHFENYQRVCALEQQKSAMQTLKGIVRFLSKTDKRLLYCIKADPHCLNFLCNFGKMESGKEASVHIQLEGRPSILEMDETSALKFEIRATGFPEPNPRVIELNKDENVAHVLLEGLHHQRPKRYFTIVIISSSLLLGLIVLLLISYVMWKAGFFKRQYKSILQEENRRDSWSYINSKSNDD
Sequence of AP-2 complex subunit beta (Homo sapiens) (P63010 whole entry, looked up, one chain of several): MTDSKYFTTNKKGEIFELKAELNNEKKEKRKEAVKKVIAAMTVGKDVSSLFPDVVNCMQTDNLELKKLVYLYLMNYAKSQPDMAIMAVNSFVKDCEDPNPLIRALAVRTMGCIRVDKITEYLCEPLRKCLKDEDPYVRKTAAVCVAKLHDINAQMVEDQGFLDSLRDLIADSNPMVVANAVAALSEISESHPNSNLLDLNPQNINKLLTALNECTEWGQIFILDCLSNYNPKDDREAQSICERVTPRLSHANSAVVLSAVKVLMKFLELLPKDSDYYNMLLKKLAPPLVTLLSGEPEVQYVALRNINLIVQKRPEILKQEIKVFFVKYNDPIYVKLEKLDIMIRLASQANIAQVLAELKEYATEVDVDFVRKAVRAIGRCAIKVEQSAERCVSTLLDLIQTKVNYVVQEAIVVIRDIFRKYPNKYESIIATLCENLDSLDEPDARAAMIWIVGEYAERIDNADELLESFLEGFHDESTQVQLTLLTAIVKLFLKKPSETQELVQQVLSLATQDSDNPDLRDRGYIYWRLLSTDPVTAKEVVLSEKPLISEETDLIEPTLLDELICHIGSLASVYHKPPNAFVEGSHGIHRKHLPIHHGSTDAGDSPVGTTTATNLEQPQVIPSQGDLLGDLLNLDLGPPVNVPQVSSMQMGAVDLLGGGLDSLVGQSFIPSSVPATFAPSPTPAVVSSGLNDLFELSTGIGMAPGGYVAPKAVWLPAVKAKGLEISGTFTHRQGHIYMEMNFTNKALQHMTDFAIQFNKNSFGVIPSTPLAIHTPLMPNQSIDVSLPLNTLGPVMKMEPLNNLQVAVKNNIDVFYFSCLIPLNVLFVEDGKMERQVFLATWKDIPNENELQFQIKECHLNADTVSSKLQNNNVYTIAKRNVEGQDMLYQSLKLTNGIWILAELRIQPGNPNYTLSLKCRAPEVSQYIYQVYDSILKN
Sequence of Beta-adrenergic receptor kinase 1 (Homo sapiens) (P25098 whole entry, looked up): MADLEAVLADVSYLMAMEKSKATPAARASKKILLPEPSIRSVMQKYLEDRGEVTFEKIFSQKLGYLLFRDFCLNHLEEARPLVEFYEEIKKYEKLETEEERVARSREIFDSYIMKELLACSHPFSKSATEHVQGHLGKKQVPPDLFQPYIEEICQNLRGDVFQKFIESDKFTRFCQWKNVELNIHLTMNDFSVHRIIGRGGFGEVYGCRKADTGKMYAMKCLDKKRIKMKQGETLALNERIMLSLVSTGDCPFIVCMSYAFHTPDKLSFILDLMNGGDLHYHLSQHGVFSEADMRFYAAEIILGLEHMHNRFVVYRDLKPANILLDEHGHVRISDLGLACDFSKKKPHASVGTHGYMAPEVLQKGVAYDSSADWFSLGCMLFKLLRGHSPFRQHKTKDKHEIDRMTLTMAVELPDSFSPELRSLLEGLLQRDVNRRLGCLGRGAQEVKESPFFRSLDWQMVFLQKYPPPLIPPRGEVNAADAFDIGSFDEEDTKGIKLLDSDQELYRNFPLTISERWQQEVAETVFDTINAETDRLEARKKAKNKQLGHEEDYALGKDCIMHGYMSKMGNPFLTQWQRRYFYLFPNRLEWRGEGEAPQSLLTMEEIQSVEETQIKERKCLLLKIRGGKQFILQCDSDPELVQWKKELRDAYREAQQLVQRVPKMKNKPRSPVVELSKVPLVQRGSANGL

COc1ccc(NC2=NCC(C)S2)cc1 (stereo not given)
69.5%: double positive events [6]
inactive: percent of DMSO control GFP [1] 103% | GFP response vs DMSO [2] 101% | percent response of DMSO control [3] 109% | GFP response vs DMSO [4] 89.3% | GFP response, % of DMSO [5] 96% | vesicle binding response [6] 150% | inhibition [7] 11% | superoxide response (% of plate) [8] 101% | aptamer binding inhibition [9] 2% | response [10] 5.38% | inhibition [11] 5.98% | response [12] 4.39% | binding (% of control) [13] 100% | inhibition [14] -2.8% | inhibition [15] 0.2% | inhibition [16] -2.7% | efflux inhibition (fraction of control) [17] 0.195 | inhibition [18] 0% | differentiation response [19] -3.11%

CN1CC[C@@]23CCCC[C@@H]2[C@@H]1Cc1ccc(O)cc13
60.4%: double positive events [6]
inactive: percent of DMSO control GFP [1] 99.4% | GFP response vs DMSO [2] 110% | percent response of DMSO control [3] 96.6% | GFP response vs DMSO [4] 98.6% | GFP response, % of DMSO [5] 100% | vesicle binding response [6] 47.7% | inhibition [7] -0.45% | superoxide response (% of plate) [8] 109% | aptamer binding inhibition [9] -1% | response [10] 2.76% | inhibition [11] 9.83% | response [12] -1.79% | binding (% of control) [13] 92% | inhibition [14] -10% | inhibition [15] -1.6% | inhibition [16] -1.3% | efflux inhibition (fraction of control) [17] -0.07 | inhibition [18] 2% | differentiation response [19] 3.18%

Cc1ccsc1C(=O)C1CCCN(Cc2cc3ccccc3o2)C1 (stereo not given)
inactive: percent of DMSO control GFP [1] 102% | GFP response vs DMSO [2] 98.3% | percent response of DMSO control [3] 114% | GFP response vs DMSO [4] 85.5% | GFP response, % of DMSO [5] 102% | vesicle binding response [6] 51.3% | inhibition [7] 8.88% | superoxide response (% of plate) [8] 97.5% | aptamer binding inhibition [9] 1% | response [10] -13% | inhibition [11] 5.6% | response [12] -0.26% | binding (% of control) [13] 96.9% | inhibition [14] 2.8% | inhibition [15] -0.7% | inhibition [16] -1% | efflux inhibition (fraction of control) [17] -0.2 | inhibition [18] -3% | differentiation response [19] -4.64%
59.8%: double positive events [6]

C#CCN(C)C(C)Cc1ccccc1 (stereo not given)
62.5%: double positive events [6]
inactive: percent of DMSO control GFP [1] 100% | GFP response vs DMSO [2] 108% | percent response of DMSO control [3] 104% | GFP response vs DMSO [4] 88.7% | GFP response, % of DMSO [5] 102% | vesicle binding response [6] 225% | inhibition [7] 1.62% | superoxide response (% of plate) [8] 97.6% | aptamer binding inhibition [9] 3% | response [10] -1.41% | inhibition [11] -6.88% | response [12] 3.03% | binding (% of control) [13] 97.2% | inhibition [14] -1% | inhibition [15] -0.6% | inhibition [16] 3.9% | efflux inhibition (fraction of control) [17] -0.1 | inhibition [18] -12% | differentiation response [19] 15.9%
